According to PubChem BioAssay (EPA / NIEHS):
Calls of active or inactive are those of the source. Rule for the calls: active = hit-call score of the fitted dose curve at least 0.9, where 1 is the maximum; inconclusive = response in the unintended direction; inactive = score below 0.9.

Biological target: Estrogen receptor (Homo sapiens) (UniProt P03372)
Assay: OT_ERa_GFPERaERE_0120: Odyssey Thera (OT) 2-hour HeLa Transcription Induction Assay for Estrogen Receptor (AID 2283382)
Method: OT_ERa_GFPERaERE_0120 is a cell-based, single-readout assay that uses HeLa, a human cervix cell line, with measurements taken at 2 hours after chemical dosing in a 384-well plate.OT_ERa_GFPERaERE_0120 is one of one assay component(s) measured or calculated from the OT_ERa_GFPERaERE_0120 assay. It is designed to make measurements of fluorescent protein induction, a form of inducible reporter, as detected with optical microscopy: fluorescence microscopy signals by Microscopy technology.Data from the assay component OT_ERa_GFPERaERE_0120 was analyzed into 1 assay endpoint. This assay endpoint, OT_ERa_EREGFP_0120, was analyzed in the positive analysis fitting direction relative to DMSO as the negative control and baseline of activity. Using a type of inducible reporter, measures of receptor for gain-of-signal activity can be used to understand the reporter gene at the pathway-level as they relate to the gene ESR1. Furthermore, this assay endpoint can be referred to as a primary readout, because the performed assay has only produced 1 assay endpoint. To generalize the intended target to other relatable targets, this assay endpoint is annotated to the nuclear receptor intended target family, where the subfamily is steroidal.
All assay endpoints are quantified using high content image analysis algorithms.

Chain of Estrogen receptor (Homo sapiens) (P03372 whole entry, looked up): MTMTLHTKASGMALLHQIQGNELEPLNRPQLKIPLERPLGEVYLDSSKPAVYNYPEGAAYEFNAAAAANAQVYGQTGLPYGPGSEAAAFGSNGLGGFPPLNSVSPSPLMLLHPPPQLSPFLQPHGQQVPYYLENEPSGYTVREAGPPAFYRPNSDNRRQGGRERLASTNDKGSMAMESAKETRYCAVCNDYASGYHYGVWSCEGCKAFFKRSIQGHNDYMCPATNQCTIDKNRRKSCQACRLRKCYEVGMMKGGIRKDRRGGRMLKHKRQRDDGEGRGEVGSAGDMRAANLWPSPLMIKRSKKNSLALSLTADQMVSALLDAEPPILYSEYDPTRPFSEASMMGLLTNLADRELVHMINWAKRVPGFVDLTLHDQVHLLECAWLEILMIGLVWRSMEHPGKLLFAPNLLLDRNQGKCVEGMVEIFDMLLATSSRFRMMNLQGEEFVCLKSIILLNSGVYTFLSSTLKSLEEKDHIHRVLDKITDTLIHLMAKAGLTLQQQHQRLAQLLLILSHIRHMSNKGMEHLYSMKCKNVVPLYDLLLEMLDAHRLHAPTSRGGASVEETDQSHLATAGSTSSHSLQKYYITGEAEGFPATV

Compound	outcome	AC50
CCOP(=S)(OCC)Oc1nc(Cl)n(C(C)C)n1	inactive	
CCCCC(O)(Cn1cncn1)c1ccc(Cl)cc1Cl (stereo not given)		77.5 µM (active)
Clc1nc(Cl)nc(Nc2ccccc2Cl)n1	inactive	
CO/N=C(/C1=NOCCO1)c1ccccc1Oc1ncnc(Oc2ccccc2Cl)c1F	inactive	
CNC(=O)N(C)c1nnc(C(C)(C)C)s1	inactive	
CCOc1nc(F)cc2nc(S(=O)(=O)Nc3c(Cl)cccc3Cl)nn12	inactive	
COCc1cnc(C2=NC(C)(C(C)C)C(=O)N2)c(C(=O)O)c1 (stereo not given)	inactive	
CC(C)(C)C(=O)C(Oc1ccc(Cl)cc1)n1cncn1 (stereo not given)	inactive	
CC1(C)C(C=C(Cl)Cl)C1C(=O)OC(C#N)c1cccc(Oc2ccccc2)c1 (stereo not given)	inactive	
CCC(C)n1c(=O)[nH]c(C)c(Br)c1=O (stereo not given)	inactive	
COP(=O)(OC)O/C(C)=C/C(=O)N(C)C	inactive	
Nc1c(Cl)c(F)nc(OCC(=O)O)c1Cl	inactive	
N#Cc1c[nH]cc1-c1cccc2c1OC(F)(F)O2	inactive	
O=P(O)(O)CCCl	inactive	
Cc1ccc(N=CN(C)C=Nc2ccc(C)cc2C)c(C)c1	inactive	
N#CN=C1SCCN1Cc1ccc(Cl)nc1	inactive	
Nc1cnn(-c2ccccc2)c(=O)c1Cl	inactive	
CCNC(=O)NC(=O)C(C#N)=NOC	inactive	
CC(C)Nc1nc(Cl)nc(NC(C)C)n1	inactive	
CC(C)NC(=O)N1CC(=O)N(c2cc(Cl)cc(Cl)c2)C1=O	inactive	

Compound	outcome	AC50
CCOc1nc(C(Cl)(Cl)Cl)ns1	inactive	
O=c1n(Cl)c(=O)n(Cl)c(=O)n1Cl	inactive	
CC(C)Oc1cccc(NC(=O)c2ccccc2C(F)(F)F)c1	inactive	
CCCCOCN(C(=O)CCl)c1c(CC)cccc1CC	inactive	
OC(c1ccc(Cl)cc1)(c1ccc(Cl)cc1)C(Cl)(Cl)Cl	inactive	
COc1cc(OC)nc(NC(=O)NS(=O)(=O)c2ncccc2OCC(F)(F)F)n1	inactive	
Cn1c(-c2ccccc2)cc(-c2ccccc2)[n+]1C	inactive	
O=C(O)c1c(Cl)ccc2cc(Cl)cnc12	inactive	
CCCC(=NOCC)C1=C(O)CC(CC(C)SCC)CC1=O (stereo not given)	inactive	
CCCN(CC)CC1COC2(CCC(C(C)(C)C)CC2)O1 (stereo not given)	inactive	
COCC(C)N(C(=O)CCl)c1c(C)csc1C (stereo not given)	inactive	
Clc1cccc(C(Cl)(Cl)Cl)n1	inactive	
COc1cc(Cl)c(OC)cc1Cl	inactive	
CCOP(=O)(OCC)Oc1nc(Cl)c(Cl)cc1Cl	inactive	
CC1(C)CON(Cc2ccccc2Cl)C1=O	inactive	
COC(=O)N(C(=O)N1CO[C@@]2(C(=O)OC)Cc3cc(Cl)ccc3C2=N1)c1ccc(OC(F)(F)F)cc1	inactive	
N#Cc1c(Cl)cccc1Cl	inactive	
COP(=S)(OC)Oc1ccc([N+](=O)[O-])c(C)c1	inactive	
O=C1C2CC=CCC2C(=O)N1SC(Cl)(Cl)Cl (stereo not given)	inactive	
CSC(=O)c1c(C(F)F)nc(C(F)(F)F)c(C(=O)SC)c1CC(C)C	inactive	
